Experiments:
Assay type in all cases: functional
[1] = molecular target: Solute carrier family 2, facilitated glucose transporter member 1 (Homo sapiens) (UniProt P11166); assay: ST_JUDE_LEISH: Cytotoxicity at 2uM final concentration against transgenic Leishmania Mexicana promastigotes LmGLUT1 that are glucose transport deficient and complemented with the human glucose transporter GLUT1. Activity is measured by DNA content using SYBR green in vitro
[2] = molecular target: Hexose transporter 1 (Plasmodium falciparum) (UniProt O97467); assay: ST_JUDE_LEISH: Cytotoxicity at 2uM final concentration against transgenic Leishmania Mexicana promastigotes LmPfHT that are glucose transport deficient and complemented with the Plasmodium falciparum hexose transporter. Activity is measured by DNA content using SYBR green in vitro
[3] = molecular target: Glucose transporter (Leishmania mexicana) (UniProt O61059); assay: ST_JUDE_LEISH: Cytotoxicity at 2uM final concentration against transgenic Leishmania Mexicana promastigotes LmGT2 that are glucose transport deficient and complemented with the L. Mexicana glucose transporter 2. Activity is measured by DNA content using SYBR green in vitro

Solute carrier family 2, facilitated glucose transporter member 1 (Homo sapiens), sequence (P11166 whole entry): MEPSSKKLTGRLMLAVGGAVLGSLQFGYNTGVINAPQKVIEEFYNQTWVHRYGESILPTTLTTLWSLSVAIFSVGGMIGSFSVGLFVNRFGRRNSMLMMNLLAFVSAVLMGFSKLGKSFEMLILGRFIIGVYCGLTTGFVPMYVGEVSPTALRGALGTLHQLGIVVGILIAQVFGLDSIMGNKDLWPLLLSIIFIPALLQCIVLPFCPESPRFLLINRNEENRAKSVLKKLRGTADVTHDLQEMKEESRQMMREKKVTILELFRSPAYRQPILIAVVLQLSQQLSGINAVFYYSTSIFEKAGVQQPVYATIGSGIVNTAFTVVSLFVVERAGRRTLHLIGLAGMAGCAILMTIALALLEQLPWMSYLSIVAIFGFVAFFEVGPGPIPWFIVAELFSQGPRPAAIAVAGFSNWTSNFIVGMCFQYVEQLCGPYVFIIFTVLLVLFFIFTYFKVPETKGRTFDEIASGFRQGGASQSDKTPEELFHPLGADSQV

Structure (SMILES)	inhibition [1]	inhibition [2]	inhibition [3]
CN(CCCCCNC(=O)/C=C/c1ccc(Cl)c(Cl)c1)CCc1c[nH]c2ccccc12	20.6%	20%	12.6%
N#Cc1cccc(NC(=O)c2cccc(S(=O)(=O)NC3CCN(CC4CCCCC4)C3)c2)c1 (stereo not given)	0.54%	1.11%	3.37%
COc1cccc(-c2cc3c(NCc4ccncc4)nccc3s2)c1	3.12%	3.46%	0.82%
O=c1cnc2ccc(F)cc2n1CCN1CCC(NCc2cc(-c3ccccc3)cs2)CC1	28.4%	32.4%	48.5%
O=C(Nc1cccc(CN2CCCN(Cc3cccc(O)c3)CC2)c1)c1ccc2ccccc2c1	1.01%	1.53%	-2.82%
O=C(NC1CCN(CC2(c3ccc(Cl)cc3)CCCCC2)CC1)c1cc[nH]n1	3.86%	2.9%	3.61%
O=C(Nc1cccc(-c2ccc(-c3nc4cc(F)ccc4[nH]3)cc2)c1)Nc1ccc(F)c(F)c1F	2.86%	4.09%	-1.44%
Cc1cc(N[C@@H](Cc2ccccc2)C(=O)NCCCOC(C)C)nc(NCCc2ccc(F)cc2)n1	5.75%	2.58%	0.38%
Oc1cccc2ccc(Nc3ccccn3)nc12	0.94%	2.29%	-0.77%
Cc1ccc(Nc2nc(C)cc(N3CCN(CCc4ccccc4)CC3)n2)cc1	3.08%	3.31%	-1.99%
Oc1cc(Nc2ccnc3cc(-c4ccc(CN5CCCCC5)o4)c(Cl)cc23)c(Cl)cc1F	1.26%	1.8%	1.57%
Cc1cc(NCCC(=O)Nc2ccccc2)nc(NCCc2ccc(F)cc2)n1	3.19%	3.34%	1.6%
Cc1cccc(OCC(=O)Nc2cccc(NC(=O)COc3cccc(C)c3)n2)c1	0.99%	1.55%	1.64%
O=C(NC(c1ccc(Cl)cc1)c1ccc2cccnc2c1O)c1ccccc1 (stereo not given)	0.27%	-0.02%	-2.91%
O=C(NCc1cccs1)[C@H](Cc1ccccc1)Nc1ccnc(NCC2CCCCC2)n1	11.9%	10.5%	10.6%
O=S(=O)(NCCN1CCCC1)c1ccc(-c2cccc(CNCc3ccc(F)cc3)c2)s1	6.73%	2.44%	-1.98%
Cc1[nH]c(/C=C2\C(=O)Nc3ccc(S(=O)(=O)Cc4c(Cl)cccc4Cl)cc32)c(C)c1C(=O)N1CCC[C@@H]1CN1CCCC1	1%	0.58%	2.26%
COc1nc2c(CCN3CC[C@@H](NCc4cc(C#N)c5c(c4)CCO5)[C@@H](O)C3)ccnc2cc1F	7.43%	4.07%	0.66%
O=C(Nc1ccc(-c2nc3ccccc3[nH]2)cc1)c1cnc(Cl)c(Cl)c1	0.44%	-0.34%	2.62%
Cc1ccc(NC(=O)Cc2noc(CC3CCCN3C(=O)N[C@@H](C)c3ccccc3)n2)cc1 (stereo not given in full)	3.91%	2.95%	1.32%
O=C(/C=C/c1ccc(Cl)c(Cl)c1)NCC(CCCN1CCC(c2c[nH]c3ccccc23)CC1)c1ccccc1 (stereo not given)	3.06%	-1.36%	2.05%
Cc1ccnc(NC(c2cccc(Cl)c2Cl)c2ccc3cccnc3c2O)c1 (stereo not given)	2.69%	5.15%	-0.63%
COc1cc2nc(N3CCN(C(=O)c4c(Cl)nsc4-c4ccccc4Cl)CC3)nc(N)c2cc1OC	10.5%	8.35%	5.08%
Clc1ccc(CNC2CCN(CC3CCCCC3)CC2)cc1	5.87%	11.2%	10.2%
CC1CCCC(C)N1C[C@@H](O)CNS(=O)(=O)c1cccc(C(F)(F)F)c1 (stereo not given in full)	0.21%	0.37%	-0.01%

Structure (SMILES)	inhibition [1]	inhibition [2]	inhibition [3]
COc1ccccc1C(C)NCC(=O)Nc1ccccc1Sc1ccccc1 (stereo not given)	0.18%	0.01%	1.44%
O=C(Nc1ccc(Cl)cc1)Nc1ccc(-c2cccc(-c3nc4cc(F)ccc4[nH]3)c2)cc1	2.83%	4.68%	3.09%
COc1ccc(C(=C(C)CC(C)C(=O)O)c2ccccc2)cc1 (stereo not given)	-0.12%	-0.23%	0.28%
CC(=O)N1N=C(c2ccc(Cl)cc2)Sc2c1nc(C1CCCCC1)n2C(C)=O	-0.67%	0.1%	-0.39%
Cc1nc2ccc3ccc(CNc4ccc(C#N)cc4)cc3c2c(=O)[nH]1	50.2%	39.6%	56%
CCCCC(=O)Nc1nc2ccc([N+](=O)[O-])cc2s1	1.98%	2.81%	-0.58%
C=C[C@]1(C)C[C@@H](OC(=O)NC(=O)CCCS(=O)(=O)c2nnc(C)s2)[C@]2(C)[C@H](C)CC[C@]3(CCC(=O)[C@H]32)[C@@H](C)[C@@H]1O	11.1%	11.3%	6.8%
COc1ccc(Nc2ncc3c(-c4cccc(NC(=O)Cc5cccnc5)c4)c[nH]c3n2)cc1OC	-2.6%	-0.55%	-1.58%
COc1cc2nc(N3CCC(CNC(=O)c4ccc(-c5ccc(C(=O)N(C)C)cc5O)cc4)CC3)nc(N)c2cc1OC	0.58%	1.14%	-1.24%
CCN(CCCN1CCCCC1)c1cc(C)nc(Nc2ccc(C)cc2)n1	0%	1.61%	0.31%
Cc1cc(C2CCN(CCCCNC(=O)c3ccc(NC(=O)c4ccc(Cl)cc4)cc3)CC2)c(C)cc1OCc1ccccn1	2.54%	2.64%	0.11%
CCc1ccc(-c2cnc(N)c3cc(-c4ccnc(N)n4)ccc23)cc1	-0.81%	-4.63%	-1.72%
O=C(Nc1ccc(C(F)(F)F)cc1)c1ccc(NCCCN2CCCCCC2)c([N+](=O)[O-])c1	5.54%	6.55%	6.28%
O=C(Nc1ccc(-c2nc3ccccc3[nH]2)cc1)c1ccc([N+](=O)[O-])s1	5.3%	7.89%	3.02%
CCCCC(CCCC)CN1C(=O)C(c2ccccc2)(c2ccccc2)N=C1N	1.9%	1.66%	0.77%
Cc1cccc2nc(-c3cccc(-c4cccc(NC(=O)CCc5c[nH]cn5)c4)c3)[nH]c12	0.79%	0.27%	1.56%
CS(=O)(=O)CCNCc1cccc(-c2cc3c(Nc4ccc(OCc5ccccc5)cc4)ncnc3cn2)c1	13.7%	10.7%	6.71%
CNC(=O)CNC(=O)COc1cccc2ccccc12	2.49%	1.21%	2.7%
Cc1cc2c3c(N)nc(N)nc3ccc2n1C(C)C	75.6%	79.8%	67.2%
COc1cc(C(=O)Nc2cccc(-c3nc4ccccc4[nH]3)c2)ccc1OC(C)=O	-0.73%	2.19%	0.31%
Cn1nc(-c2ccc(CN[C@@H]3CCc4ccc(O)cc43)cc2)c2cnc(NC3CCCC3)nc21	0.66%	-1.03%	-0.55%
CCCCOc1ccc(C(O)C(CN2CCCCC2)c2ccccc2)cc1 (stereo not given)	1.61%	1.36%	0.33%
CCCc1cc(NCc2ccncc2)nc(Nc2ccc(F)cc2)n1	13.4%	8.66%	2.99%
COc1cc(OC)c(OC)cc1CN1CCC2(CC1)CN(Cc1ccc(Cl)c(Cl)c1)C(=O)O2	10.3%	9.41%	8.16%
CC1(C(=O)Nc2ccc([N+](=O)[O-])cc2O)CC2c3ccccc3C1c1ccccc12 (stereo not given)	2.18%	3.79%	0.74%

— ChEMBL document CHEMBL3433997, “St. Jude Leishmania screening dataset” (2016)
